# According to article PMC8384837, “Expanding the binding specificity for RNA recognition by a PUF domain”:
# Substitutions are numbered along the chain they refer to.
# Columns and labels:
# Test in all cases: yeast three-hybrid, YBZ-1, SC-Leu-His + 0.5 mM 3-AT, 4 days
# Settings in all cases: tags: N-Gal4 AD-HA kept; label: inside an RPR1-promoter hybrid RNA with tandem MS2 sites; ssRNA
# PUM1 PUF domain R3-DRQ = PUM1 PUF domain R3-DRQ (Homo sapiens, UniProt Q14671 828-1176, C935D)
# In short: (§1)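 The interaction score is the log change in how often each variant appears, from input to selection. Frequencies came from PCR-amplified, Illumina-sequenced repeat regions of Pumilio-1 PUF domain libraries grown in strain YBZ-1 (LexA–MS2 coat fusion, HIS3 reporter) alongside matching RNA elements. Input plates were SC-Leu and selection plates were SC-Leu-His + 0.5 mM 3-AT, each for four days, and the log2 calculation used a pseudocount of 1 where a variant was absent.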
# PUM1 PUF domain R4-SRY = PUM1 PUF domain R4-SRY (Homo sapiens, UniProt Q14671 828-1176, N971S;H972R;Q975Y)
# In short: as §1
# PUM1 PUF domain R8-PWR = PUM1 PUF domain R8-PWR (Homo sapiens, UniProt Q14671 828-1176, N1122P;Y1123W;Q1126R)
# In short: as §1
# PUM1 PUF domain R5-RMP = PUM1 PUF domain R5-RMP (Homo sapiens, UniProt Q14671 828-1176, C1007R;R1008M;Q1011P)
# In short: as §1
# PUM1 PUF domain R8-AYK = PUM1 PUF domain R8-AYK (Homo sapiens, UniProt Q14671 828-1176, N1122A;Q1126K)
# In short: as §1
# PUM1 PUF domain R6-SWA = molecular target: T1, PUM1 PUF domain R6-SWA (Homo sapiens, UniProt Q14671 828-1176, N1043S;Y1044W;Q1047A)
# T1 sequence: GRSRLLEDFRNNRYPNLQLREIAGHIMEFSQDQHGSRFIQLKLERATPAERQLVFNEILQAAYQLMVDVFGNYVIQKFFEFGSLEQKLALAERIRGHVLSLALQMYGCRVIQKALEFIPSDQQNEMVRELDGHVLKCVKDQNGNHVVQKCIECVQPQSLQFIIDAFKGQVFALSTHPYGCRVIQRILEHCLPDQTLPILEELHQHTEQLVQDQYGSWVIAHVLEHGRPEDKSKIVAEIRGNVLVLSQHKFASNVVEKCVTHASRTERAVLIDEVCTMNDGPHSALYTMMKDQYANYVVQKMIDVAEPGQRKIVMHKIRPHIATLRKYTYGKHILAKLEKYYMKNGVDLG
# In short: as §1
# PUM1 PUF domain R2-NRG = PUM1 PUF domain R2-NRG (Homo sapiens, UniProt Q14671 828-1176, Y900R;Q903G)
# In short: as §1
# PUM1 PUF domain R8-RFL = PUM1 PUF domain R8-RFL (Homo sapiens, UniProt Q14671 828-1176, N1122R;Y1123F;Q1126L)
# In short: as §1
# PUM1 PUF domain R8-CFK = PUM1 PUF domain R8-CFK (Homo sapiens, UniProt Q14671 828-1176, N1122C;Y1123F;Q1126K)
# In short: as §1
# PUM1 PUF domain R8-KHY = PUM1 PUF domain R8-KHY (Homo sapiens, UniProt Q14671 828-1176, N1122K;Y1123H;Q1126Y)
# In short: as §1
# PUM1 PUF domain R3-YRR = PUM1 PUF domain R3-YRR (Homo sapiens, UniProt Q14671 828-1176, C935Y;Q939R)
# In short: as §1
# PUM1 PUF domain R3-LNG = PUM1 PUF domain R3-LNG (Homo sapiens, UniProt Q14671 828-1176, C935L;R936N;Q939G)
# In short: as §1
# PUM1 PUF domain R3-GHP = PUM1 PUF domain R3-GHP (Homo sapiens, UniProt Q14671 828-1176, C935G;R936H;Q939P)
# In short: as §1
# PUM1 PUF domain R3-SCD = PUM1 PUF domain R3-SCD (Homo sapiens, UniProt Q14671 828-1176, C935S;R936C;Q939D)
# In short: as §1
# PUM1 PUF domain R3-FRC = PUM1 PUF domain R3-FRC (Homo sapiens, UniProt Q14671 828-1176, C935F;Q939C)
# In short: as §1
# PUM1 PUF domain R3-WCG = PUM1 PUF domain R3-WCG (Homo sapiens, UniProt Q14671 828-1176, C935W;R936C;Q939G)
# In short: as §1
# PUM1 PUF domain R4-SHP = PUM1 PUF domain R4-SHP (Homo sapiens, UniProt Q14671 828-1176, N971S;Q975P)
# In short: as §1
# PUM1 PUF domain R6-YWV = molecular target: T2, PUM1 PUF domain R6-YWV (Homo sapiens, UniProt Q14671 828-1176, N1043Y;Y1044W;Q1047V)
# T2 sequence: T1 sequence with S216Y, A220V
# In short: as §1
# PUM1 PUF domain R2-GWG = PUM1 PUF domain R2-GWG (Homo sapiens, UniProt Q14671 828-1176, N899G;Y900W;Q903G)
# In short: as §1
# PUM1 PUF domain R7-RIL = PUM1 PUF domain R7-RIL (Homo sapiens, UniProt Q14671 828-1176, S1079R;N1080I;E1083L)
# In short: as §1
sequence,measurement,setting,value
GGCUAGAACUAGUGGAUCCCCCGGCGCCCGGCGGCUCGAGCCCGGGUAAGUGUAAAUAGUCUGCAUGCCGCCGGGCGCCAUGCCUGCAGGUCGACUCUAGAAAACAUG,binding signal,PUM1 PUF domain R3-DRQ,4.43 log2 enrichment (interaction score)
same,binding signal,PUM1 PUF domain R4-SRY,5.27 log2 enrichment (interaction score)
same,binding signal,PUM1 PUF domain R8-PWR,4.27 log2 enrichment (interaction score)
same,binding signal,PUM1 PUF domain R5-RMP,0.45 log2 enrichment (interaction score)
same,binding signal,PUM1 PUF domain R8-AYK,2.5 log2 enrichment (interaction score)
same,binding signal,PUM1 PUF domain R6-SWA,1.55 log2 enrichment (interaction score)
same,binding signal,PUM1 PUF domain R2-NRG,2.44 log2 enrichment (interaction score)
same,binding signal,PUM1 PUF domain R8-RFL,4.7 log2 enrichment (interaction score)
GGCUAGAACUAGUGGAUCCCCCGGCGCCCGGCGGCUCGAGCCCGGGUAAGCGUAAAUAGUCUGCAUGCCGCCGGGCGCCAUGCCUGCAGGUCGACUCUAGAAAACAUG,binding signal,PUM1 PUF domain R8-CFK,4.21 log2 enrichment (interaction score)
same,binding signal,PUM1 PUF domain R8-PWR,4.3 log2 enrichment (interaction score)
same,binding signal,PUM1 PUF domain R8-KHY,4.22 log2 enrichment (interaction score)
same,binding signal,PUM1 PUF domain R8-AYK,4.11 log2 enrichment (interaction score)
same,binding signal,PUM1 PUF domain R8-RFL,5.36 log2 enrichment (interaction score)
GGCUAGAACUAGUGGAUCCCCCGGCGCCCGGCGGCUCGAGCCCGGGUAAGUGUAAUUAGUCUGCAUGCCGCCGGGCGCCAUGCCUGCAGGUCGACUCUAGAAAACAUG,binding signal,PUM1 PUF domain R3-YRR,0.22 log2 enrichment (interaction score)
same,binding signal,PUM1 PUF domain R3-LNG,1.7 log2 enrichment (interaction score)
same,binding signal,PUM1 PUF domain R3-GHP,4.31 log2 enrichment (interaction score)
GGCUAGAACUAGUGGAUCCCCCGGCGCCCGGCGGCUCGAGCCCGGGUAAGUGUAAGUAGUCUGCAUGCCGCCGGGCGCCAUGCCUGCAGGUCGACUCUAGAAAACAUG,binding signal,PUM1 PUF domain R3-YRR,4.01 log2 enrichment (interaction score)
same,binding signal,PUM1 PUF domain R3-SCD,5.61 log2 enrichment (interaction score)
same,binding signal,PUM1 PUF domain R3-LNG,3.21 log2 enrichment (interaction score)
same,binding signal,PUM1 PUF domain R3-FRC,4.65 log2 enrichment (interaction score)
same,binding signal,PUM1 PUF domain R3-GHP,4.47 log2 enrichment (interaction score)
same,binding signal,PUM1 PUF domain R3-WCG,4.13 log2 enrichment (interaction score)
GGCUAGAACUAGUGGAUCCCCCGGCGCCCGGCGGCUCGAGCCCGGGUAAGUGUAUAUAGUCUGCAUGCCGCCGGGCGCCAUGCCUGCAGGUCGACUCUAGAAAACAUG,binding signal,PUM1 PUF domain R4-SRY,0.46 log2 enrichment (interaction score)
same,binding signal,PUM1 PUF domain R4-SHP,5.36 log2 enrichment (interaction score)
GGCUAGAACUAGUGGAUCCCCCGGCGCCCGGCGGCUCGAGCCCGGGUAAGUGUACAUAGUCUGCAUGCCGCCGGGCGCCAUGCCUGCAGGUCGACUCUAGAAAACAUG,binding signal,PUM1 PUF domain R4-SHP,5.25 log2 enrichment (interaction score)
GGCUAGAACUAGUGGAUCCCCCGGCGCCCGGCGGCUCGAGCCCGGGUAAGUGAAAAUAGUCUGCAUGCCGCCGGGCGCCAUGCCUGCAGGUCGACUCUAGAAAACAUG,binding signal,PUM1 PUF domain R6-YWV,4.97 log2 enrichment (interaction score)
same,binding signal,PUM1 PUF domain R6-SWA,3.21 log2 enrichment (interaction score)
GGCUAGAACUAGUGGAUCCCCCGGCGCCCGGCGGCUCGAGCCCGGGUAAGUGUCAAUAGUCUGCAUGCCGCCGGGCGCCAUGCCUGCAGGUCGACUCUAGAAAACAUG,binding signal,PUM1 PUF domain R5-RMP,4.09 log2 enrichment (interaction score)
GGCUAGAACUAGUGGAUCCCCCGGCGCCCGGCGGCUCGAGCCCGGGUAAGUGUAAAGAGUCUGCAUGCCGCCGGGCGCCAUGCCUGCAGGUCGACUCUAGAAAACAUG,binding signal,PUM1 PUF domain R2-GWG,2.13 log2 enrichment (interaction score)
GGCUAGAACUAGUGGAUCCCCCGGCGCCCGGCGGCUCGAGCCCGGGUAAGUGUAAAAAGUCUGCAUGCCGCCGGGCGCCAUGCCUGCAGGUCGACUCUAGAAAACAUG,binding signal,PUM1 PUF domain R2-GWG,3.32 log2 enrichment (interaction score)
same,binding signal,PUM1 PUF domain R2-NRG,2.91 log2 enrichment (interaction score)
GGCUAGAACUAGUGGAUCCCCCGGCGCCCGGCGGCUCGAGCCCGGGUAAGUUUAAAUAGUCUGCAUGCCGCCGGGCGCCAUGCCUGCAGGUCGACUCUAGAAAACAUG,binding signal,PUM1 PUF domain R7-RIL,2.38 log2 enrichment (interaction score)
